Drawing on the antibiotic and cytotoxicity screens of Wong et al. (2023), this text covers cytotoxicity call for 71 compounds.

SMILES strings stand for the structures. The campaign covered roughly 39,000 compounds. About 3,300 (8.5%) were called active. What follows is part of a selection rich in actives, with near analogues and random picks from the rest.

This assay has as its system HepG2. The assay can be described thus: cytotoxicity call (relative viability < 0.9). Conditions: 10 µM.
Regarding `CCS(=O)(=O)N1C[C@]2(C1)CN([C@H](CO)c1c2c2ccc(cc2n1C)OC)C(=O)Nc1cccc(c1)F`, the cytotoxicity call was “inactive”.
To `C[C@@H]1CN([C@H](C)CO)C(=O)c2cc(NS(=O)(=O)c3ccc(F)cc3)ccc2O[C@@H](C)CCCCO[C@H]1CN(C)C(=O)Nc1ccccc1` belongs “active”; to `COc1ccc(NC(=O)Nc2ccc3c(c2)C(=O)N([C@H](C)CO)C[C@H](C)[C@H](CN(C)Cc2ccncc2)OCCCC[C@@H](C)O3)cc1`, “inactive”.
To `COc1ccc(S(=O)(=O)N(C)C[C@H]2Oc3ccc(NS(=O)(=O)c4ccc(F)cc4)cc3CC(=O)N([C@@H](C)CO)C[C@H]2C)cc1` belongs “inactive”; to `C[C@H]1CN([C@@H](C)CO)S(=O)(=O)c2ccc(-c3ccc(C(=O)N(C)C)cc3)cc2O[C@@H]1CN(C)C(=O)Cc1ccccn1`, “inactive”.
Consider `CCCC#Cc1ccc2c(c1)O[C@@H](CN(C)S(=O)(=O)c1cccc(OC)c1)[C@@H](C)CN([C@@H](C)CO)S2(=O)=O`, for which the cytotoxicity call was “inactive”.
Turning to `COc1ccc(S(=O)(=O)Nc2cccc3c2O[C@H](CN(C)Cc2ccc(Oc4ccccc4)cc2)[C@H](C)CN([C@H](C)CO)C3=O)cc1`, the cytotoxicity call was “inactive”.
`C[C@H](CO)N1C[C@H](C)[C@@H](CN(C)Cc2ccc(Cl)c(Cl)c2)OCCCC[C@H](C)Oc2ccc(NC(=O)c3ccccc3)cc2C1=O`: the cytotoxicity call was “inactive”.
In the case of `Cc1ccc(S(=O)(=O)N(C)C[C@H]2OCCCC[C@H](C)Oc3ccc(NC(=O)Nc4ccc(C(F)(F)F)cc4)cc3C(=O)N([C@@H](C)CO)C[C@@H]2C)cc1` it was “inactive”.
Regarding `C[C@@H]1CN([C@@H](C)CO)C(=O)c2cccc(NC(=O)Nc3ccc(F)cc3)c2O[C@H]1CN(C)Cc1ccc(C(=O)Nc2ccccc2N)cc1`, the cytotoxicity call is “inactive”.
To `COc1ccc(NC(=O)Nc2ccc3c(c2)CC(=O)N([C@@H](C)CO)C[C@@H](C)[C@H](CN(C)Cc2ccc(Cl)c(Cl)c2)O3)cc1` belongs “inactive”.
To `C[C@@H]1CN([C@@H](C)CO)C(=O)c2cc(N(C)C)ccc2O[C@@H](C)CCCCO[C@H]1CN(C)Cc1ccc(C(=O)Nc2ccccc2N)cc1` belongs “inactive”.
Take `C[C@H](CO)N1C[C@H](C)[C@H](CN(C)Cc2ccc(-c3ccccc3)cc2)Oc2ccc(NC(=O)Nc3cccc4ccccc34)cc2C1=O`: the cytotoxicity call is “active”.
To `CN1CCN(C(=O)C[C@@H]2CC[C@H]3[C@@H](COc4ccc(NC(=O)C5CCOCC5)cc4C(=O)N3C)O2)CC1` belongs “inactive”; to `COc1ccc(NC(=O)Nc2ccc3c(c2)[C@@H]2C[C@@H](CC(=O)NCC(F)(F)F)O[C@@H](CO)[C@@H]2O3)cc1`, “inactive”; to `C/C=C/c1cccc(-c2nc(C(=O)NCc3cccc(OC)c3)cc3c2[C@@H](CCO)N([S@](=O)C(C)(C)C)C3)c1`, “inactive”.
In the case of `C[C@@H]1CN([C@@H](C)CO)C(=O)Cc2cc(NC(=O)Cc3cn(C)c4ccccc34)ccc2O[C@@H]1CN(C)Cc1ccc(C(F)(F)F)cc1` it was “active”; in that of `C[C@@H]1CCCCO[C@H](CN(C)C(=O)NC2CCCCC2)[C@H](C)CN([C@H](C)CO)C(=O)c2cc(NC(=O)NC3CCCCC3)ccc2O1`, “active”; in that of `Cc1ccc(NC(=N)N=C(N)N)c(C)c1`, “inactive”.
To `C[C@@H]1CN([C@@H](C)CO)C(=O)c2cc(C#C[C@@H](C)O)cnc2O[C@H]1CN(C)Cc1cncnc1` belongs “inactive”; to `Cc1noc(C)c1S(=O)(=O)Nc1ccc2c(c1)C(=O)N([C@H](C)CO)C[C@@H](C)[C@@H](CN(C)Cc1ccc(C(=O)O)cc1)O2`, “inactive”; to `C[C@@H]1CC=CC[C@H](c2cccc(Cl)c2)NC(=O)[C@@H](Cc2ccccc2)N(C)C(=O)c2ccccc2O1`, “inactive”.
Consider `C[C@H]1CN([C@@H](C)CO)S(=O)(=O)c2ccc(-c3cncnc3)cc2O[C@H]1CN(C)C(=O)Cc1ccccc1`, for which the cytotoxicity call is “inactive”.
As for `CC(C)CN(C(=O)COC(=O)c1c2c(nc3ccccc13)CCC2)c1c(N)n(Cc2ccccc2)c(=O)[nH]c1=O`, the cytotoxicity call was “inactive”.
In the case of `C[C@@H]1CCCCO[C@@H](CN(C)C(=O)Nc2ccc(C(F)(F)F)cc2)[C@H](C)CN([C@@H](C)CO)C(=O)c2cc(NC(=O)Nc3ccc4c(c3)OCO4)ccc2O1` it was “inactive”.
In the case of `C[C@H](CO)N1C[C@H](C)[C@@H](CN(C)S(=O)(=O)c2ccc(F)cc2)OCCCC[C@H](C)Oc2ccc(NC(=O)Nc3ccc(C(F)(F)F)cc3)cc2C1=O` it was “inactive”; in that of `O=C(C[C@@H]1C[C@H]2c3cc(NS(=O)(=O)c4ccc(F)cc4)ccc3O[C@H]2[C@H](CO)O1)NCc1ccccc1`, “inactive”; in that of `Cc1ccc(S(=O)(=O)N[C@@H]2CC[C@H](CC(=O)N3CCC(Cc4ccccc4)CC3)O[C@@H]2CO)cc1`, “inactive”.
To `COc1c(OC)c2occc2c2oc(=O)ccc12` belongs “inactive”; to `O=C(C[C@@H]1C=C[C@H](NS(=O)(=O)c2ccccc2)[C@H](CO)O1)NCc1ccncn1`, “inactive”.
Take `C[C@@H]1CN([C@@H](C)CO)C(=O)c2cccc(NS(=O)(=O)c3ccccc3)c2O[C@@H]1CN(C)S(C)(=O)=O`: the cytotoxicity call was “inactive”.
`O=C(C[C@H]1CC[C@@H]2[C@H](COC[C@@H](O)CN2C(=O)Nc2cccc(Cl)c2)O1)NCc1ccccc1F`: the cytotoxicity call is “active”.
Regarding `COc1ccc(S(=O)(=O)Nc2cccc3c2O[C@@H](CN(C)S(=O)(=O)c2cn(C)cn2)[C@H](C)CN([C@@H](C)CO)C3=O)cc1`, the cytotoxicity call is “inactive”.
`Cc1ccc(S(=O)(=O)Nc2ccc3c(c2)C(=O)N([C@H](C)CO)C[C@H](C)[C@@H](CN(C)Cc2ccc(C(F)(F)F)cc2)OCCCC[C@H](C)O3)cc1`: the cytotoxicity call was “active”.
In the case of `C[C@H](CO)N1C[C@H](C)[C@@H](CN(C)C(=O)C2CC2)OCc2cn(nn2)CCCC1=O` it was “inactive”; in that of `Cc1noc(C)c1S(=O)(=O)N(C)C[C@H]1Oc2ccc(NC(=O)Nc3ccc4c(c3)OCO4)cc2C(=O)N([C@@H](C)CO)C[C@H]1C`, “inactive”; in that of `Cc1ccc(S(=O)(=O)Nc2ccc3c(c2)CC(=O)N([C@@H](C)CO)C[C@H](C)[C@@H](CN(C)Cc2ccc(Oc4ccccc4)cc2)O3)cc1`, “active”.
For `C[C@H](CO)N1C[C@H](C)[C@H](CN(C)Cc2ccc(C(=O)Nc3ccccc3N)cc2)Oc2ccc(NS(=O)(=O)c3cn(C)cn3)cc2CC1=O`, the cytotoxicity call is “inactive”.
To `C[C@@H]1CN([C@H](C)CO)C(=O)c2cc(NC(=O)c3ccccc3)ccc2O[C@@H](C)CCCCO[C@H]1CN(C)Cc1ccc2c(c1)OCO2` belongs “active”.
To `C[C@H](CO)N1C[C@H](C)[C@H](CN(C)CC2CCCCC2)Oc2c(NC(=O)Nc3ccc(F)cc3)cccc2C1=O` belongs “inactive”; to `COc1ccc2c(=O)ccoc2c1`, “inactive”; to `C[C@@H]1CCCCO[C@@H](CN(C)Cc2ccc(C(F)(F)F)cc2)[C@@H](C)CN([C@@H](C)CO)C(=O)c2cc(NC(=O)Nc3ccc4c(c3)OCO4)ccc2O1`, “inactive”.
In the case of `C[C@@H]1CN([C@H](C)CO)C(=O)c2cc(NC(=O)c3ccccc3)ccc2O[C@@H](C)CCCCO[C@H]1CN(C)C(=O)CCC(F)(F)F` it was “inactive”; in that of `O=C(C[C@H]1CC[C@@H]2[C@H](COC[C@@H](O)CN2S(=O)(=O)c2ccc(Cl)cc2)O1)NCCN1CCCC1`, “inactive”.
Consider `C[C@@H]1CN([C@H](C)CO)C(=O)c2cc(NC(=O)C3CCCCC3)ccc2O[C@@H](C)CCCCO[C@@H]1CN(C)Cc1ccc(Cl)c(Cl)c1`, for which the cytotoxicity call was “inactive”.
In the case of `C[C@H](CO)N1C[C@H](C)[C@@H](CN(C)Cc2ccc(Cl)c(Cl)c2)Oc2c(NC(=O)Nc3ccccc3)cccc2C1=O` it was “inactive”; in that of `C[C@H]1CCCCO[C@H](CN(C)Cc2ccncc2)[C@@H](C)CN([C@@H](C)CO)C(=O)c2cc(NC(=O)NC3CCCCC3)ccc2O1`, “inactive”.
In the case of `O=C(O)C[C@@H]1C=C[C@H](NC(=O)c2ccncc2)[C@@H](CO)O1` it was “inactive”; in that of `Cn1nnnc1NCc1ccccc1`, “inactive”; in that of `C[C@@H]1CN([C@@H](C)CO)C(=O)c2cccc(NC(=O)Nc3ccc4c(c3)OCO4)c2O[C@H]1CN(C)Cc1ccc(C(=O)Nc2ccccc2N)cc1`, “inactive”.
In the case of `COc1ccc(CN(C)C[C@H]2OCCCC[C@H](C)Oc3ccc(NS(=O)(=O)c4ccccc4)cc3C(=O)N([C@H](C)CO)C[C@H]2C)cc1` it was “inactive”.
Turning to `COc1ccc(CN(C)C[C@H]2OCCCC[C@H](C)Oc3ccc(NC(=O)Nc4ccc(C(F)(F)F)cc4)cc3C(=O)N([C@@H](C)CO)C[C@H]2C)cc1`, the cytotoxicity call was “active”.
In the case of `CC(C)NC(=O)N(C)C[C@H]1Oc2ccc(NC(=O)c3ccncc3)cc2CC(=O)N([C@H](C)CO)C[C@@H]1C` it was “inactive”; in that of `C[C@@H]1CN([C@@H](C)CO)C(=O)Cc2cc(NC(=O)Cc3cn(C)c4ccccc34)ccc2O[C@H]1CN(C)C(=O)Nc1ccc(C(F)(F)F)cc1`, “inactive”.
To `C[C@@H]1CCCCO[C@@H](CN(C)S(=O)(=O)c2ccc(Cl)cc2)[C@@H](C)CN([C@@H](C)CO)C(=O)c2cc(NS(=O)(=O)c3ccc(F)cc3)ccc2O1` belongs “active”.
In the case of `C[C@H]1CN([C@@H](C)CO)C(=O)Cc2cc(NC(=O)Nc3cccc4ccccc34)ccc2O[C@H]1CN(C)S(=O)(=O)c1ccc(Cl)cc1` it was “active”.
For `C[C@]1(C(=O)NCc2ccccc2)c2ccccc2C(=O)N(Cc2ccccc2)[C@H]1c1ccc(COC(=O)NCCCCCC(=O)NO)cc1`, the cytotoxicity call was “inactive”.
To `CO[C@@H]1CN(C)C(=O)c2ccc(NC(=O)Nc3ccccc3)cc2OC[C@H](C)N(C(=O)CN(C)C)C[C@@H]1C` belongs “inactive”.
`C[C@@H]1CN([C@@H](C)CO)C(=O)Cc2cc(NC(=O)Cc3cn(C)c4ccccc34)ccc2O[C@@H]1CN(C)Cc1ccc(Oc2ccccc2)cc1`: the cytotoxicity call was “active”.
To `COCCNC(=O)C[C@H]1C[C@@H]2c3cc(NS(C)(=O)=O)ccc3O[C@@H]2[C@H](CO)O1` belongs “inactive”; to `C[C@@H]1CN([C@@H](C)CO)C(=O)c2cc(NC(=O)NC3CCCCC3)ccc2O[C@@H](C)CCCCO[C@H]1CN(C)C(=O)Nc1ccc2c(c1)OCO2`, “active”.
To `NCc1ccc(-c2nc3ccccc3o2)cc1` belongs “inactive”.
To `CN(C)C(=O)c1ccc(-c2cccc(-c3nc(C(=O)NC4CCC4)cc4c3[C@@H](CCO)N([S@](=O)C(C)(C)C)C4)c2)cc1` belongs “inactive”.
As for `O=C(CC(=O)N1CCOCC1)N1CCOCC1`, the cytotoxicity call was “inactive”.
To `C[C@@H]1CN([C@H](C)CO)C(=O)Cc2cc(NS(=O)(=O)c3ccccc3)ccc2O[C@@H]1CN(C)Cc1ccc(-c2ccccc2)cc1` belongs “inactive”.
In the case of `C[C@H](CO)N1C[C@H](C)[C@@H](CN(C)S(=O)(=O)c2ccc(Cl)cc2)OCCCC[C@H](C)Oc2ccc(NC(=O)Nc3ccc(C(F)(F)F)cc3)cc2C1=O` it was “inactive”.
Consider `Cc1ccc(S(=O)(=O)N(C)C[C@@H]2Oc3cc(C#Cc4ccccc4)ccc3S(=O)(=O)N([C@H](C)CO)C[C@H]2C)cc1`, for which the cytotoxicity call was “inactive”.
In the case of `Cc1noc(C)c1S(=O)(=O)N(C)C[C@@H]1Oc2ccc(N(C)C)cc2CC(=O)N([C@@H](C)CO)C[C@H]1C`, the cytotoxicity call was “inactive”.
To `COC(=O)c1ccc(C(=O)OC)nc1` belongs “active”; to `O=C(C[C@@H]1C[C@@H]2c3cc(NC(=O)Nc4ccc(C(F)(F)F)cc4)ccc3O[C@@H]2[C@@H](CO)O1)NC1CCCCC1`, “inactive”; to `COc1cccc(S(=O)(=O)Nc2ccc3c(c2)[C@H]2C[C@H](CC(=O)N4CCCCC4)O[C@H](CO)[C@H]2O3)c1`, “inactive”.
